In the antibiotic and cytotoxicity screens of Wong et al. (2023) one finds cytotoxicity call data, which are given here for 68 molecules.

Molecules are shown by their SMILES. The campaign covered roughly 39,000 compounds. About 3,300 (8.5%) were called active. The sample as a whole holds a higher share of actives than the screen did.

This assay deals with HepG2. In words: cytotoxicity call (relative viability < 0.9). Conditions: 10 µM.
On to `CCOc1ccc2nc(S(N)(=O)=O)sc2c1`, for which the cytotoxicity call was “inactive”. The same measure for `C[C@H]1CN([C@@H](C)CO)C(=O)c2cccc(NC(=O)Nc3cccc4ccccc34)c2O[C@@H]1CN(C)S(=O)(=O)c1cccs1`: “inactive”. The same measure for `C[C@H]1CN([C@@H](C)CO)C(=O)Cc2cc(NS(C)(=O)=O)ccc2O[C@@H]1CN(C)S(=O)(=O)c1ccccc1`: “inactive”; for `Cn1cnc2c1c(=O)[nH]c(=O)n2C`: “inactive”. For the molecule `Cc1ccc(S(=O)(=O)N(C)C[C@@H]2Oc3ccc(NC(=O)NC(C)C)cc3CC(=O)N([C@@H](C)CO)C[C@H]2C)cc1`, the cytotoxicity call is “inactive”. The value for `C[C@H]1CCCCO[C@@H](CN(C)Cc2ccccc2)[C@@H](C)CN([C@@H](C)CO)C(=O)c2cc(NC(=O)c3ccccc3)ccc2O1` was “inactive”; that for `COc1ccc(CN(C)C[C@H]2OCCCC[C@H](C)Oc3ccc(NC(=O)CCC(F)(F)F)cc3C(=O)N([C@@H](C)CO)C[C@H]2C)cc1` was “inactive”. The value for `O=C1CN(S(=O)(=O)Cc2ccccc2)C[C@H]2[C@H](c3ccc(C#Cc4cccc(F)c4)cc3)[C@@H](CO)N12` was “active”; that for `Cc1ccc(S(=O)(=O)N(C)C[C@@H]2Oc3ccc(NC(=O)CCCN(C)C)cc3CC(=O)N([C@H](C)CO)C[C@H]2C)cc1` was “inactive”; that for `C[C@H](NC(=O)C[C@@H]1CC[C@H](NC(=O)CN2CCOCC2)[C@@H](CO)O1)c1ccccc1` was “inactive”.

`C[C@@H]1CN([C@@H](C)CO)C(=O)c2cc(Br)cnc2O[C@H]1CN(C)C(=O)CCN1CCCCC1`: the cytotoxicity call is “inactive”. The value for `C[C@H](CO)N1C[C@H](C)[C@@H](CN(C)C(=O)NC2CCCCC2)Oc2ccc(NC(=O)Nc3ccc(C(F)(F)F)cc3)cc2CC1=O` was “inactive”. The value for `CC(C)NC(=O)N(C)C[C@@H]1Oc2cc(C#Cc3ccc(F)cc3)ccc2S(=O)(=O)N([C@@H](C)CO)C[C@@H]1C` was “inactive”; that for `C[C@H](CO)N1C[C@H](C)[C@@H](CN(C)Cc2ccc3c(c2)OCO3)Oc2ncc(C#CCN(C)C)cc2C1=O` was “inactive”.

Turning to `CNC[C@@H]1OCCCC[C@H](C)Oc2ccc(NS(=O)(=O)c3cn(C)cn3)cc2C(=O)N([C@@H](C)CO)C[C@@H]1C`, the cytotoxicity call is “inactive”. The value for `OC[C@H]1O[C@@H](O)[C@H](O)[C@@H](O)[C@H]1O` was “inactive”; that for `Cc1ccc(S(=O)(=O)Nc2ccc3c(c2)C(=O)N([C@H](C)CO)C[C@H](C)[C@@H](CN(C)Cc2ccc(C(F)(F)F)cc2)OCCCC[C@@H](C)O3)cc1` was “inactive”. In the case of `C[C@H]1CN([C@@H](C)CO)C(=O)c2cc(NS(=O)(=O)c3ccc(F)cc3)ccc2O[C@@H]1CN(C)CC1CC1`, the cytotoxicity call was “inactive”. The value for `CS(=O)(=O)Nc1ccc2c(c1)[C@H]1C[C@@H](CC(=O)NCC3CC3)O[C@H](CO)[C@H]1O2` was “inactive”; that for `CCCC(=O)Nc1ccc2c(c1)C(=O)N(C)C[C@@H](OC)[C@H](C)CN(S(=O)(=O)c1cn(C)cn1)[C@H](C)CO2` was “inactive”; that for `C[C@H](CO)N1C[C@H](C)[C@H](CN(C)C(=O)c2ccc(N3CCN(C)CC3)cc2)OCc2cnnn2CCCC1=O` was “inactive”. The value for `C[C@H](CO)N1C[C@H](C)[C@@H](CN(C)S(=O)(=O)c2cn(C)cn2)Oc2ccc(NS(C)(=O)=O)cc2CC1=O` was “inactive”; that for `C[C@@H]1CN([C@H](C)CO)C(=O)Cc2cc(NC(=O)CCN3CCOCC3)ccc2O[C@@H]1CN(C)Cc1ccc(C(=O)O)cc1` was “inactive”; that for `Cc1noc(C)c1NC(=O)N(C)C[C@@H]1Oc2c(NC(=O)c3ccc(-c4nccs4)cc3)cccc2C(=O)N([C@@H](C)CO)C[C@@H]1C` was “inactive”. The value for `C[C@@H]1CN([C@H](C)CO)C(=O)c2cc(NC(=O)NC3CCCCC3)ccc2O[C@@H]1CN(C)Cc1ccc(C(=O)Nc2ccccc2N)cc1` was “inactive”; that for `C[C@@H]1CN([C@@H](C)CO)C(=O)c2cc(NC(=O)NC3CCCCC3)ccc2O[C@@H](C)CCCCO[C@H]1CN(C)Cc1ccc(C(=O)O)cc1` was “inactive”.

For the molecule `C[C@@H]1CN([C@@H](C)CO)C(=O)c2cccc(NS(=O)(=O)c3ccccc3)c2O[C@@H]1CN(C)Cc1ccc(-c2ccccc2)cc1`, the cytotoxicity call was “inactive”.

With `COc1ccc(-c2oc3cc(OC)c(OC)c(OC)c3c(=O)c2OC)cc1`, the cytotoxicity call was “inactive”.

`COc1ccc(NC(=O)Nc2ccc3c(c2)C(=O)N([C@@H](C)CO)C[C@H](C)[C@@H](CN(C)S(=O)(=O)c2cccs2)OCCCC[C@@H](C)O3)cc1`: the cytotoxicity call is “active”. The value for `CN(C)Cc1nc2c([nH]1)c(=O)[nH]c(=O)n2C` was “active”. In the case of `O=C(C[C@@H]1C[C@@H]2c3cc(NC(=O)c4ccc5c(c4)OCO5)ccc3O[C@@H]2[C@H](CO)O1)NCc1ccccn1`, the cytotoxicity call was “inactive”. The value for `COc1ccc(NC(=O)N(C)C[C@H]2Oc3ccc(NS(C)(=O)=O)cc3CC(=O)N([C@@H](C)CO)C[C@H]2C)cc1` was “inactive”; that for `O=C1OCCC/C=C\[C@H]2O[C@@]34C=CCN(c5ccc6ccccc6c5)C(=O)[C@H]3N(CCCCCO)C(=O)[C@@H]4[C@@H]12` was “inactive”. The same measure for `Cc1noc(C)c1NC(=O)Nc1ccc2c(c1)C(=O)N([C@@H](C)CO)C[C@H](C)[C@@H](CN(C)C(=O)NC(C)C)O2`: “inactive”; for `C[C@H](CO)N1C[C@H](C)[C@@H](CN(C)C(=O)Nc2cccc3ccccc23)OCCCC[C@H](C)Oc2ccc(NC(=O)Cc3ccccc3)cc2C1=O`: “inactive”.

Take `C[C@@H]1CN([C@@H](C)CO)C(=O)c2cc(NC(=O)Nc3ccc(C(F)(F)F)cc3)ccc2O[C@@H](C)CCCCO[C@@H]1CN(C)C(=O)CCCN(C)C`: the cytotoxicity call was “inactive”.

Take `CC(C)NC(=O)N(C)C[C@@H]1Oc2c(NS(=O)(=O)c3cn(C)cn3)cccc2C(=O)N([C@H](C)CO)C[C@H]1C`: the cytotoxicity call is “inactive”. The value for `C[C@@H]1CN([C@H](C)CO)C(=O)c2cc(NS(C)(=O)=O)ccc2O[C@@H]1CN(C)C(=O)Nc1ccccc1` was “inactive”; that for `CCS(=O)(=O)N1C[C@]2(CCN(CC2)C(=O)c2cccnc2)c2c(n(c3cc(ccc23)OC)C)[C@@H]1CO` was “inactive”. The same measure for `C[C@H]1CCCCO[C@@H](CN(C)C(=O)NC2CCCCC2)[C@@H](C)CN([C@@H](C)CO)C(=O)c2cc(NS(=O)(=O)c3cccs3)ccc2O1`: “inactive”; for `C[C@H](CO)N1C[C@H](C)[C@@H](CN(C)S(=O)(=O)c2ccc(Cl)cc2)OCc2ccccc2-c2c(n(C)c3ccccc23)C1=O`: “inactive”. The same measure for `C[C@@H]1CCCCO[C@H](CN(C)C(=O)Nc2cccc3ccccc23)[C@H](C)CN([C@@H](C)CO)C(=O)c2cc(NC(=O)Nc3ccc(C(F)(F)F)cc3)ccc2O1`: “active”; for `C[C@H]1CN([C@@H](C)CO)C(=O)Cc2cc(NC(=O)Nc3ccc(F)cc3)ccc2O[C@@H]1CN(C)C(=O)Nc1ccc(C(F)(F)F)cc1`: “inactive”; for `C[C@@H]1CN([C@@H](C)CO)C(=O)c2cc(NC(=O)NC3CCCCC3)ccc2O[C@@H]1CN(C)Cc1ccc(Oc2ccccc2)cc1`: “active”. Regarding `C[C@H](CO)N1C[C@H](C)[C@H](CN(C)CC2CC2)Oc2c(NS(=O)(=O)c3cccs3)cccc2C1=O`, the cytotoxicity call was “inactive”.

Consider `O=C(Nc1cc(C(=O)Nc2ccc(S(=O)(=O)O)cc2S(=O)(=O)O)cc(C(=O)Nc2ccc(S(=O)(=O)O)cc2S(=O)(=O)O)c1)Nc1cc(C(=O)Nc2ccc(S(=O)(=O)O)cc2S(=O)(=O)O)cc(C(=O)Nc2ccc(S(=O)(=O)O)cc2S(=O)(=O)O)c1`, for which the cytotoxicity call is “inactive”. The same measure for `O=C1O[C@@H](c2ccccc2)[C@@H](c2ccccc2)N2[C@@H](c3ccccc3OCCO)[C@]3(C(=O)Nc4ccc(C#CC5=CCCCC5)cc43)[C@@H](C(=O)N3CCCCCCC3)[C@H]12`: “active”. As to `C[C@@H]1CCCCO[C@H](CN(C)CC2CCCCC2)[C@H](C)CN([C@@H](C)CO)C(=O)c2cc(NS(=O)(=O)c3ccc(Cl)cc3)ccc2O1`, the cytotoxicity call was “active”. Turning to `Cc1noc(C)c1NC(=O)N(C)C[C@@H]1OCCCC[C@@H](C)Oc2ccc(NC(=O)C3CCCCC3)cc2C(=O)N([C@@H](C)CO)C[C@H]1C`, the cytotoxicity call was “inactive”.

As to `C[C@@H]1CN([C@@H](C)CO)C(=O)c2cc(NC(=O)Nc3ccccc3)ccc2O[C@H]1CN(C)CC1CCCCC1`, the cytotoxicity call is “inactive”. The same measure for `COC1OC2OC3(C)CCC4C(C)CCC(C1C)C24OO3` (stereo not drawn): “inactive”; for `COc1ccc(COC[C@]23N=C4SCCCN4[C@H](c4ccccc4O2)[C@H]3CO[Si](C)(C)C(C)(C)C)cc1`: “active”. The value for `C[C@H]1CN([C@@H](C)CO)C(=O)c2cc(NC(=O)CCC(F)(F)F)ccc2O[C@H]1CN(C)C(=O)Nc1ccc(C(F)(F)F)cc1` was “active”. The value for `C[C@@H]1CN([C@H](C)CO)C(=O)Cc2cc(NC(=O)Nc3ccc(C(F)(F)F)cc3)ccc2O[C@H]1CN(C)Cc1ccc(C(=O)O)cc1` was “inactive”; that for `C[C@H]1CN([C@@H](C)CO)C(=O)Cc2cc(NC(=O)Nc3cccc4c3CCCC4)ccc2O[C@H]1CN(C)S(=O)(=O)c1ccc(Cl)cc1` was “inactive”.

As to `C[C@@H]1CN([C@H](C)CO)C(=O)Cc2cc(NC(=O)CCCCCC(=O)Nc3ccccc3N)ccc2O[C@@H]1CN(C)Cc1ccccc1`, the cytotoxicity call was “inactive”. The same measure for `C[C@@H]1CCCCO[C@@H](CN(C)CC2CC2)[C@@H](C)CN([C@H](C)CO)C(=O)c2cc(NS(=O)(=O)c3cn(C)cn3)ccc2O1`: “inactive”.

For `CC(C)(C)[S@@](=O)N1Cc2cc(C(=O)NCc3ccc4c(c3)OCO4)nc(-c3cccc(-c4ccccc4)c3)c2[C@H]1CCO`, the cytotoxicity call is “inactive”. The same measure for `Cc1ncc(NC(=O)c2ccc(CN3CCN(C)CC3)c(C(F)(F)F)c2)cc1Nc1nccc(-c2cccnc2)n1`: “active”; for `C[C@H]1CN([C@@H](C)CO)C(=O)c2cccc(NS(=O)(=O)c3cn(C)cn3)c2O[C@@H]1CN(C)Cc1ccc(C(=O)O)cc1`: “inactive”; for `C[C@H](CO)N1C[C@H](C)[C@@H](CN(C)CC2CC2)OCCCC[C@H](C)Oc2ccc(NC(=O)Nc3ccc(F)cc3)cc2C1=O`: “inactive”. The same measure for `C[C@H](CO)N1C[C@H](C)[C@H](CN(C)Cc2ccc(C(=O)Nc3ccccc3N)cc2)Oc2ccc(NC(=O)Nc3ccc(F)cc3)cc2CC1=O`: “inactive”; for `C[C@@H]1CN([C@H](C)CO)C(=O)Cc2cc(NC(=O)Nc3ccc(C(F)(F)F)cc3)ccc2O[C@@H]1CN(C)C(=O)Nc1ccc(C(F)(F)F)cc1`: “active”. As to `C[C@H]1CN([C@@H](C)CO)C(=O)Cc2cc(NC(=O)Nc3ccc(C(F)(F)F)cc3)ccc2O[C@@H]1CN(C)Cc1ccc(Cl)c(Cl)c1`, the cytotoxicity call was “inactive”. The same measure for `COCC(=O)N(C)C[C@H]1Oc2cc(C#C[C@@H](C)O)ccc2S(=O)(=O)N([C@H](C)CO)C[C@@H]1C`: “inactive”; for `COc1ccc(-c2cnc3c(c2)C(=O)N([C@@H](C)CO)C[C@@H](C)[C@H](CN(C)C(=O)Cc2ccncc2)O3)cc1`: “inactive”. The value for `C[C@H]1CN([C@@H](C)CO)S(=O)(=O)c2ccc(C#CCN(C)C)cc2O[C@H]1CN(C)S(=O)(=O)c1cccc(F)c1` was “inactive”; that for `C[C@@H]1CN([C@H](C)CO)S(=O)(=O)c2ccc(C#Cc3ccc(F)cc3)cc2O[C@H]1CN(C)C(=O)CN(C)C` was “active”.
